This is a sample that favours compounds with a hit; in the whole collection about 7.9% have one here.
SW480 rerep: induces DNA re-replication in SW480 colon adenocarcinoma cells; Potency, µM (doses to about 46.1 µM), for the others: top-dose re-replication activation, usual class: activators; AID 624297; SW480 DNA re-replication, Hoechst DNA content imaging, 48 h; 1.8% of 340,000 active; also: % of control where 0% means no effect; nearly all actives have a fitted effect of over 55% in size
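250 cells/well; 23 nL cpd via pin tool; 48 hr, 37 C, 5% CO2; Hoechst 40 min; imager read of total nuclear intensity, ex 405/em 500-530 nm.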
KB-3-1 cytotox: KB-3-1 parental cell cytotoxicity; KB-3-1 viability, CellTiter-Glo ATP luminescence, 72 h; Potency, µM (top dose mostly 46.1 µM), hits mostly cytotoxic; 1.4% of 400,000 active; also: % is scaled to controls: 0 for no effect and ±100 for the full control effect; nearly all actives have a fitted effect of over 60% in size
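Screening of KB-3-1 cells (DMEM, 10% FBS, phenol-red free) ran from lowest to highest compound concentration; after 72 h at 37 °C viability was read luminescently and curves fitted.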
MCF10A rerep: DNA re-replication induction in MCF 10a cells. 2.9% of 350,000 active. AID 624296. Potency, µM (doses to about 46.1 µM), for inactives: at the top dose activity, positive = re-replication, usual class: activators. MCF 10A DNA re-replication, Hoechst nuclear intensity, 48 h; also: % of control where 0% means no effect; nearly all actives have a fitted effect of over 50% in size
HT1080 IDH1KD tx: kills HT-1080 cells with IDH1 knockdown | 2% of 360,000 active | HT-1080 IDH1 knockdown viability, ATP luminescence, 48 h | AID 686971 | Potency, µM (highest dose often 46.1 µM), inactives show top-dose activity, negative = toxicity, usual class: cytotoxic;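 also: 0% = DMSO wells and -100% = cell-free medium wells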
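IDH1KD HT-1080 cells, 750/well, RPMI + 5% FBS; compound pinned after 2 h settling; 48 h, 37 °C; CellTiter-Glo luminescence; % activity normalised to DMSO and no-cell wells; curves fitted, classed by r2 and efficacy.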
HT1080-NT tox: kills 2HG-producing HT-1080-NT fibrosarcoma cells. HT-1080-NT fibrosarcoma viability, CellTiter-Glo ATP luminescence, 48 h. Potency, µM (top dose mostly 46.1 µM), without a hit: top-dose activity, negative = less viability, usual class: cytotoxic. 1.6% of 360,000 active. AID 686970;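 also: NT is the 2HG producing partner of a matched IDH1 knockdown line; 0% = DMSO-treated cells and -100% = media-only wells without cells; nearly all actives have a fitted effect of over 55% in size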
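Compounds were tested in concentration-response format on HT-1080-NT cells for 48 hours at 37 degrees C. Cell viability came from CellTiter-Glo luminescence; curves were classified by r2, response magnitude and activity.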
KB-V1 cytotox: kills drug-selected multidrug resistant KB-V1 cells. KB-V1 MDR cells viability, CellTiter-Glo, 72 h. Potency, µM (doses to about 46.1 µM), most hits filed as cytotoxic. 3.4% of 400,000 active. AID 1347076; also: % is scaled to controls: 0 for no effect and ±100 for the full control effect; nearly all actives have a fitted effect of over 60% in size
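Cytotoxicity via CellTiter-Glo luminescence after 72 h compound exposure at 37 degrees C. Cells: drug-selected KB-V1 line, DMEM phenol-red free plus 10% FBS. Compounds tested at multiple concentrations; normalized data fitted to concentration-effect curves.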
Numbers without * were called inactive. Calls follow the shape of the dose curve; as a rule, active = well fitted curve in the direction sought with a large enough effect; inconclusive = small, poorly fitted or top-dose-only effect, or another doubt; inactive = no such curve, though single readings can be large; an effect the other way counts as inactive or inconclusive. Potency is read from the fitted curve at half-maximal effect.

`O=C(CCN1CCOCC1)c1ccc(Br)cc1` gave SW480 rerep inconclusive, KB-3-1 cytotox inactive, MCF10A rerep 9.2µM*, HT1080 IDH1KD tx 26µM*, HT1080-NT tox inconclusive and KB-V1 cytotox inactive.
Cc1cc(C)n(CC(O)COc2ccc(Cl)cc2Cl)n1 (stereo unspecified) was read as SW480 rerep 24%, KB-3-1 cytotox inconclusive, MCF10A rerep 2%, HT1080 IDH1KD tx 13%, HT1080-NT tox 11% and KB-V1 cytotox 10µM*.
Cc1cnc(NC(=O)CSc2ccccc2)s1 was read as SW480 rerep -5%, KB-3-1 cytotox inactive, MCF10A rerep -2%, HT1080 IDH1KD tx 0%, HT1080-NT tox 4% and KB-V1 cytotox inactive.
`COc1ccc(Cl)cc1N1C(=O)/C(=C/c2sccc2C)N=C1SCC(=O)NC1CC1` gave SW480 rerep inconclusive, KB-3-1 cytotox inconclusive, MCF10A rerep inconclusive, HT1080 IDH1KD tx -20%, HT1080-NT tox -20% and KB-V1 cytotox inactive.
Screening CC(C)c1ccc(/C=C/C(=O)Nc2nc3ccc([N+](=O)[O-])cc3s2)cc1 returned SW480 rerep -14%, KB-3-1 cytotox inactive, MCF10A rerep -3%, HT1080 IDH1KD tx 4%, HT1080-NT tox 0% and KB-V1 cytotox inactive.
`COc1ccc(Nc2nc(Nc3ccc(OC)cc3)nc(-n3[nH]c(=O)c(C)c3C)n2)cc1` gave SW480 rerep 13%, KB-3-1 cytotox inactive, MCF10A rerep inconclusive, HT1080 IDH1KD tx inconclusive, HT1080-NT tox inconclusive and KB-V1 cytotox 1.2µM*.
Cc1cccc(Nc2nc(N)nc(CSc3nccc(C)n3)n2)c1 was read as SW480 rerep 3%, KB-3-1 cytotox inactive, MCF10A rerep 10%, HT1080 IDH1KD tx 2%, HT1080-NT tox 3% and KB-V1 cytotox inactive.
COc1ccc(NC(=O)c2ccccc2SC)cc1 was read as SW480 rerep 1%, KB-3-1 cytotox inactive, MCF10A rerep -3%, HT1080 IDH1KD tx 25%, HT1080-NT tox 10% and KB-V1 cytotox inactive.
Screening COc1ccc(C(C(=O)NC2CCCCC2)N(C(=O)CCl)c2ccc(Cl)cc2)cc1 (stereo unspecified) returned SW480 rerep inconclusive, KB-3-1 cytotox 5.8µM*, MCF10A rerep inconclusive, HT1080 IDH1KD tx 1.5µM*, HT1080-NT tox 2.3µM* and KB-V1 cytotox inconclusive.
`Cc1ccc(OCc2cc(C(=O)N3CC4C[C@@H]5CC3C[C@H](C4)C5)no2)cc1C` gave SW480 rerep inconclusive, MCF10A rerep inconclusive, HT1080 IDH1KD tx 4% and HT1080-NT tox 2%.
For COc1ccc(NC(=O)c2cc(-c3ccccc3OC)on2)cc1 the results were SW480 rerep 3.5µM*, KB-3-1 cytotox 4µM*, MCF10A rerep inconclusive, HT1080 IDH1KD tx 6.3µM*, HT1080-NT tox 4.5µM* and KB-V1 cytotox 1µM*.
Screening O=c1cc(N2CCCCC2)c(-c2ccccc2)nn1Cc1cccc(Cl)c1 returned SW480 rerep 6%, KB-3-1 cytotox inactive, MCF10A rerep 21µM*, HT1080 IDH1KD tx 10%, HT1080-NT tox 0% and KB-V1 cytotox inactive.
Screening Cc1c(Cl)cccc1NC(=O)Cn1c(=O)cc(C)c2c(C)nn(-c3cccc(F)c3)c21 returned KB-3-1 cytotox inactive and KB-V1 cytotox inactive.
Screening COC(=O)[C@@]1(Cc2ccc(OC)cc2)[C@@H]2C(=CC(=O)[C@H]2CC(=O)C(=O)N2CCCC2)CN1C(=O)c1ccccc1 returned SW480 rerep inconclusive, KB-3-1 cytotox 9.2µM*, MCF10A rerep 23µM*, HT1080 IDH1KD tx 21µM*, HT1080-NT tox inconclusive and KB-V1 cytotox inconclusive.
Screening C[C@H]1CN([C@@H](C)CO)C(=O)CCCn2nncc2CO[C@@H]1CN(C)Cc1ccccc1 returned KB-3-1 cytotox inactive, HT1080 IDH1KD tx 4%, HT1080-NT tox 2% and KB-V1 cytotox inactive.
For CCS(=O)(=O)c1ncc(Cl)c(C(=O)Nc2ccc(S(=O)(=O)N3CCCC(C)C3)cc2)n1 (stereo unspecified) the results were SW480 rerep 7.3µM*, KB-3-1 cytotox 3.7µM*, MCF10A rerep 2.6µM*, HT1080 IDH1KD tx 4.6µM*, HT1080-NT tox 2.6µM* and KB-V1 cytotox 5.8µM*.
For CCN(CC)C(=O)C1=C(C)N(CCCOC)C(=O)C(CC(=O)NC2CCCCC2)C1 (stereo unspecified) the results were KB-3-1 cytotox inactive, HT1080 IDH1KD tx 3%, HT1080-NT tox 1% and KB-V1 cytotox inactive.
Screening CC(=Nc1ccccc1)C1=C(O)C(Cc2ccc(O)cc2)NC1=O (stereo unspecified) returned SW480 rerep 0.13µM*, KB-3-1 cytotox 0.21µM*, MCF10A rerep 0.46µM*, HT1080 IDH1KD tx inconclusive, HT1080-NT tox 0.58µM* and KB-V1 cytotox inconclusive.
Cc1ccc(NC(=O)CSCC(=O)N(CCC(C)C)c2c(N)n(Cc3ccccc3)c(=O)[nH]c2=O)cc1 was read as SW480 rerep 1%, KB-3-1 cytotox inactive, MCF10A rerep 10%, HT1080 IDH1KD tx -5%, HT1080-NT tox -10% and KB-V1 cytotox inactive.
O=C(COc1cccc(Cl)c1)Nc1ccccc1N1CCCCC1 was read as SW480 rerep 6%, KB-3-1 cytotox inactive, MCF10A rerep 18µM*, HT1080 IDH1KD tx -1%, HT1080-NT tox 5% and KB-V1 cytotox inconclusive.
For O=C(NCCOc1cccc(Cl)c1Cl)c1cc(-n2cnnc2)ccc1Cl the results were SW480 rerep -7%, KB-3-1 cytotox inactive, MCF10A rerep 20%, HT1080 IDH1KD tx -21%, HT1080-NT tox -26% and KB-V1 cytotox inactive.
Screening CC(=O)Nc1cccc(NC(=O)c2cc(-c3cccnc3)nc3ccc(Cl)cc23)c1 returned SW480 rerep -1%, KB-3-1 cytotox inactive, MCF10A rerep inconclusive, HT1080 IDH1KD tx inconclusive, HT1080-NT tox inconclusive and KB-V1 cytotox inactive.
CN1CCN(C(=O)c2ccc3c(c2)N(C)C(=O)/C(=C/c2cccc(Cl)c2)S3)CC1 was read as SW480 rerep 4%, KB-3-1 cytotox inactive, MCF10A rerep 13µM*, HT1080 IDH1KD tx 1%, HT1080-NT tox 9% and KB-V1 cytotox inactive.
For Cc1ccccc1OCCNc1ccc(C(F)(F)F)cc1[N+](=O)[O-] the results were SW480 rerep -11%, KB-3-1 cytotox 16µM*, MCF10A rerep 17%, HT1080 IDH1KD tx 3%, HT1080-NT tox 2% and KB-V1 cytotox inconclusive.
`Cc1ccc(OCC(=O)Nc2ccccc2N2CCCC2)c(C)c1` gave SW480 rerep 5%, KB-3-1 cytotox inactive, MCF10A rerep 67%, HT1080 IDH1KD tx -4%, HT1080-NT tox 1% and KB-V1 cytotox inactive.
`COc1cccc(C(=O)NCCNC(=O)c2ccco2)c1` gave SW480 rerep 2%, KB-3-1 cytotox inactive, MCF10A rerep 24%, HT1080 IDH1KD tx 23%, HT1080-NT tox 0% and KB-V1 cytotox inactive.

Screening results as filed in PubChem BioAssay.
